# Only some compounds are listed: those with a hit (about 2.4% of all), similar ones and a draw of the others.
# D2 PAM-1 – potentiates the human D2 dopamine receptor allosterically | P14416 | DiscoveRx D2 beta-arrestin cells, luminescence, 90 min; 100% = 57 uM dopamine signal | potentiation, % (concentration not given with the values) | hit rate 0.23% among 360,000 | AID 624464; in the data active = potentiation above about 50%
# Target sequence (P14416 whole entry, looked up): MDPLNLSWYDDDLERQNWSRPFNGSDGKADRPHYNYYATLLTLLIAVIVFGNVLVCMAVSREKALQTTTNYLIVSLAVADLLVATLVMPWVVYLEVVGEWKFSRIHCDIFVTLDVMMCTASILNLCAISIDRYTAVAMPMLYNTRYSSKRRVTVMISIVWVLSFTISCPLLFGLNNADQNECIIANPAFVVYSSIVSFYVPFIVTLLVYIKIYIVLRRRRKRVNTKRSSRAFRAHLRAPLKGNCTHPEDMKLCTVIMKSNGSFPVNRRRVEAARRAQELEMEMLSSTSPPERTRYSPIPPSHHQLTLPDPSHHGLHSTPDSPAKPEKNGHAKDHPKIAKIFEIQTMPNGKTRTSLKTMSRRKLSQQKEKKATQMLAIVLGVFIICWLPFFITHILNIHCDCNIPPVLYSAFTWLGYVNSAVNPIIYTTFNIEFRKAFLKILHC
#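 PathHunter beta-arrestin assay in DiscoveRx D2 cells. Compounds were added with an EC20 of dopamine (50 nM final) for 90 min at 37 deg C. Luminescence was read 1 h after detection reagent, with 57 uM dopamine as the EC100 control.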
# D2 PAM-2 – D2 dopamine receptor (human) potentiation. potentiation, % at 10 µM. hit rate 0.34% among 340,000. P14416. AID 485347. HEK293 T-REx D2, calcium flux, EC20 dopamine potentiation;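 active = potentiation over 3 SD above the plate norm, cut at about 30% in these data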; also: 0% is about no effect
#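 Primary screen. Calcium kinetics in induced HEK293 T-REx D2 cells: compound pre-addition 180 s, EC20 dopamine, 180 s more.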
# D2 ag-1 – agonists of human D2 dopamine receptor (beta-arrestin); P14416; DiscoveRx PathHunter D2 beta-arrestin, luminescence, 90 min; 100% = 57 uM dopamine signal; activation, % (concentration not given with the values); hit rate 0.084% among 360,000; in the data active = activation above about 40%
#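 DiscoveRx PathHunter D2 beta-arrestin cells (2,100/well) attached overnight, then compound-stimulated 90 min at 37 C in HBSS/10 mM HEPES/0.1% Tween-20 buffer; beta-galactosidase complementation read by luminescence after 1 h at ambient temperature. Dopamine 57 uM final (EC100) as control.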
# D2 ag-2 – agonists of human D2 dopamine receptor; P14416; HEK293 T-REx D2 cells, calcium flux agonist mode; activation, % at 2 µM; hit rate 0.53% among 340,000;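 active = activation over 3 SD above normal in the single-dose calcium agonist read, cut at about 30% in these data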; also: 0% is about no effect
#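 Agonism is scored from calcium flux in a force-coupled, inducible HEK293 cell line expressing D2, read kinetically for 180 s after compound addition against dopamine controls.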
# D2 antagonist – antagonists of human D2 dopamine receptor; P14416; HEK293 TREx D2 cells, calcium flux, dopamine EC80; inhibition, % at 10 µM; hit rate 2% among 340,000; AID 485344; in the data active = inhibition above about 30%; inactive = below that, where a call was filed; also: 0% is about no effect
#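 Compounds are added to dye-loaded, induced HEK293 T-REx cells coupled to calcium release via D2; after a 3 min kinetic read an EC80 dopamine stimulus is given and fluorescence is recorded for 3 more min.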
# Starred values were filed as active, the others as inactive; ? = inconclusive; nt = not tested or not shown.
SMILES,D2 PAM-1,D2 PAM-2,D2 ag-1,D2 ag-2,D2 antagonist
COC(=O)c1ccc(C2C(Oc3ccccc3)C(=O)N2CCc2ccc(F)cc2)cc1 (stereo unspecified),2,-15,-2,1,36*
COC(=O)c1c(SCC(=O)Nc2cc(F)ccc2F)[nH]c2ccc(C)cc2c1=O,nt,1,nt,0,nt
COc1ccc(C(=O)Nc2nc3n(n2)C(c2ccc(F)cc2)C=C(c2ccc(Cl)cc2)N3)cc1 (stereo unspecified),nt,nt,nt,-1,nt
CC1(C(=O)NNC(=O)c2cccc([N+](=O)[O-])c2)CC1(Br)Br (stereo unspecified),-4,-4,2,0,2
Cc1ccccc1NC(=O)CSc1nc(-c2ccccc2)cn1-c1ccccc1F,nt,-5,nt,0,nt
Cc1ccccc1NC(=O)C(=O)NCC(c1ccc2c(c1)OCO2)N1CCN(c2ccccc2)CC1 (stereo unspecified),nt,-18,nt,nt,nt
COc1ccc(Cl)cc1NC(=O)CN(C)C(=O)CCC(=O)c1cc(C)sc1C,-13,-21,-6,0,62*
Cc1ccc(NC(=O)C2CC(=O)NC(N3CCc4ccccc43)=N2)cc1 (stereo unspecified),-11,-18,-4,1,44*
COc1ccc(F)cc1C(=O)C1CCCN(Cc2cccn2-c2cccnc2)C1 (stereo unspecified),-20,-38,-4,1,74*
COCCN1C(=O)c2ccc(C(=O)O)cc2C1=O,-5,39*,-2,0,-4
Cc1ccc(CN2CCN(Cc3ccc(C)s3)CC2CCO)cc1 (stereo unspecified),-2,-23,-3,1,69*
COc1ccc2c(c1)CCc1c-2n[nH]c1C(=O)O,2,-3,1,0,31*
O=C(NCc1ccccc1F)C(=O)NCC(c1ccco1)S(=O)(=O)c1cccs1 (stereo unspecified),nt,-3,nt,0,nt
O=C(Nc1nc2ccc(S(=O)(=O)N3CCOCC3)cc2s1)c1cccs1,-2,14,6,1,57*
CCN1CCN(CCOCCOc2ccccc2-c2ccccc2)CC1,nt,-19,nt,-1,60*
Nc1ccc(C2=Nc3cccc4cccc(c34)N2)cc1,4,-4,?,-1,9
C=CCn1c(=O)[nH]c2nc3cc(N=CN(C)C)c(C)cc3nc2c1=O,-11,4,-4,30*,-6
CC(=O)Nc1ccccc1-c1nc2ccccc2n(C(C)C(=O)c2ccc(C)c(C)c2)c1=O (stereo unspecified),nt,-11,nt,nt,nt
COc1ccccc1C(CNC(=O)c1ccc(-c2ccccc2Cl)o1)N1CCCC1 (stereo unspecified),-69,-20,-2,1,11
CCOC(=O)c1cc(OC(=O)c2ccccc2F)n(-c2ccccc2)n1,nt,-1,nt,0,nt
CC(=O)c1ccccc1NS(=O)(=O)c1cc2c(cc1C)NC(=O)CO2,nt,-7,nt,0,nt
CCN(C[C@H]1N[C@@](CC)(C(=O)OC)[C@H]2C(=O)N(Cc3ccccc3)C(=O)[C@@H]12)C(=O)c1ccc(C(C)(C)C)cc1,57*,nt,?,nt,nt
COc1ccc(C(NC(=O)C2CCN(CCOc3ccc(Cl)cc3Cl)CC2)c2cccs2)cc1 (stereo unspecified),-18,nt,70*,nt,nt
O=C(CSc1nncs1)NC1CCCCCCC1,-4,12,-4,-1,31*
O=C(NC1CCCC1)c1cc(-c2ccccc2Cl)on1,-16,-13,3,-1,50*
SMILES,D2 PAM-1,D2 PAM-2,D2 ag-1,D2 ag-2,D2 antagonist
Cc1ccc(S(=O)(=O)Nc2ccc3c(c2)nc(CCN2CCCC2)n3C)cc1,-28,-5,-2,-1,39*
COc1ccccc1N1CCN(CCCCNC(=O)c2ccc3ccccc3c2)CC1,nt,nt,nt,nt,75*
CCN1CCc2nc(N)oc2CC1,4,11,-1,0,-2
Cc1cc(N2CCN(C)CC2)nc2ccc(NC(=S)NCCCN3CCc4ccccc4C3)cc12,-14,-29,-3,1,34*
COc1ccc(S(=O)(=O)/C(C#N)=C/Nc2cccc(F)c2)cc1,4,1,-1,0,-5
COc1nc2ccccc2nc1N1CCN(Cc2ccc3c(c2)OCO3)CC1,-34,-27,-3,-1,51*
CCCCC(CC)CNC(=O)CCCCCn1c(=O)[nH]c2ccsc2c1=O (stereo unspecified),nt,14,nt,-1,nt
O=C(CCN1C(=O)CSc2ccccc21)Nc1cccc(C(F)(F)F)c1,-3,-17,-2,0,5
Oc1ccc(-c2csc(-c3ccccc3)n2)cc1O,15,-1,4,0,-22
CCOc1ccc(C(=O)Nc2cc(-c3ccccc3)no2)cc1,nt,-4,nt,2,nt
COc1ccc(Cn2c(O)c(C=Nc3ccccc3C(=O)O)c3ccccc3c2=O)cc1,5,4,5,0,32*
COc1cccc(OC)c1C(=O)OCC(=O)N1CCC(Cc2ccccc2)CC1,-3,nt,0,nt,nt
COc1cc(OC)c(NC(=O)N2CCSc3ccccc32)cc1Cl,nt,-2,nt,0,nt
COC(=O)c1cc2occc2n1Cc1ccc(Cl)cc1,-9,-7,-1,-1,0
CCN(CC)CCNC(=O)c1ccc(NC(=O)c2c(C)nn(-c3ccc(F)cc3)c2Cl)cc1,-16,-12,-3,0,41*
C=CCN(c1ccc(C(=O)Nc2cccc([N+](=O)[O-])c2)cc1)S(C)(=O)=O,-17,-29,2,0,37*
COc1ccc(Br)cc1CNc1ccc(O)cc1,55*,nt,10,-1,13
COc1ccc(C(=O)O/N=C(\N)c2ccncc2)cc1OC,85*,-3,?,0,1
COCC(C)NC(=O)CSc1nnc(-c2cccc(S(=O)(=O)N3CCCCC3)c2)o1 (stereo unspecified),-2,3,-4,2,-12
CCN(C(=O)C1CCN(S(=O)(=O)c2ccc3c(c2)CCCN3C(=O)C2CCC2)CC1)c1cccc(C)c1,nt,-2,nt,1,nt
COc1ccc(N2CCN(CCCn3c(=S)[nH]c4ccccc4c3=O)CC2)cc1,-7,-30,8,0,-41
C=CCc1ccccc1OCc1nc2ccc(C)cc2[nH]1,nt,-12,nt,nt,nt
O=C(CSc1cn(CC(=O)N2CCCCC2)c2ccccc12)NCc1ccc(F)cc1,nt,-1,nt,0,nt
CC(C)(C)NC(=O)C(c1ccco1)N(C(=O)c1csnn1)c1ccccc1 (stereo unspecified),-7,36*,-2,-1,0
CCOc1ccc(C(=O)NCC(=O)OCc2c(C)noc2C)cc1OCC,-16,-4,-2,2,37*
CCCCN(CCCC)CCNC(=O)Cn1nc(CC)n2c(cc3sccc32)c1=O,nt,-24,nt,0,nt
CCCCOc1ccccc1NC(=O)CC1Sc2ccccc2NC1=O (stereo unspecified),nt,-13,nt,6,nt
CCc1cc2ccc(OC)cc2nc1SCC(=O)Nc1cc(C)on1,-14,3,-1,0,-12
Cc1ccc(S(=O)(=O)N2CCC(C(=O)OCC(=O)NCc3cccc(Cl)c3)CC2)cc1C,-4,nt,1,nt,nt
CN1C(=O)c2oc3ccccc3c(=O)c2C1c1ccccn1 (stereo unspecified),-2,32*,1,0,4

# Source: PubChem (National Center for Advancing Translational Sciences (NCATS))
